According to the supplement of paper PMC11732987, “Enantioselective OTUD7B fragment discovery through chemoproteomics screening and high-throughput optimisation” (Communications Chemistry, 2025):

Key:
Assay in all cases: log2 ratio of Biotin-Ahx-Ub-VS probe labelling (fragment/DMSO); higher = less target engagement (more negative = stronger competition), active = hit call of the paper (q ≤ 0.05, log2 ratio ≤ -1)
Conditions in all cases: compound concentration: 200 uM; treatment time: 3 h
[1] = molecular target: T1, USP42 (UniProt Q9H9J4)
T1 sequence (whole entry): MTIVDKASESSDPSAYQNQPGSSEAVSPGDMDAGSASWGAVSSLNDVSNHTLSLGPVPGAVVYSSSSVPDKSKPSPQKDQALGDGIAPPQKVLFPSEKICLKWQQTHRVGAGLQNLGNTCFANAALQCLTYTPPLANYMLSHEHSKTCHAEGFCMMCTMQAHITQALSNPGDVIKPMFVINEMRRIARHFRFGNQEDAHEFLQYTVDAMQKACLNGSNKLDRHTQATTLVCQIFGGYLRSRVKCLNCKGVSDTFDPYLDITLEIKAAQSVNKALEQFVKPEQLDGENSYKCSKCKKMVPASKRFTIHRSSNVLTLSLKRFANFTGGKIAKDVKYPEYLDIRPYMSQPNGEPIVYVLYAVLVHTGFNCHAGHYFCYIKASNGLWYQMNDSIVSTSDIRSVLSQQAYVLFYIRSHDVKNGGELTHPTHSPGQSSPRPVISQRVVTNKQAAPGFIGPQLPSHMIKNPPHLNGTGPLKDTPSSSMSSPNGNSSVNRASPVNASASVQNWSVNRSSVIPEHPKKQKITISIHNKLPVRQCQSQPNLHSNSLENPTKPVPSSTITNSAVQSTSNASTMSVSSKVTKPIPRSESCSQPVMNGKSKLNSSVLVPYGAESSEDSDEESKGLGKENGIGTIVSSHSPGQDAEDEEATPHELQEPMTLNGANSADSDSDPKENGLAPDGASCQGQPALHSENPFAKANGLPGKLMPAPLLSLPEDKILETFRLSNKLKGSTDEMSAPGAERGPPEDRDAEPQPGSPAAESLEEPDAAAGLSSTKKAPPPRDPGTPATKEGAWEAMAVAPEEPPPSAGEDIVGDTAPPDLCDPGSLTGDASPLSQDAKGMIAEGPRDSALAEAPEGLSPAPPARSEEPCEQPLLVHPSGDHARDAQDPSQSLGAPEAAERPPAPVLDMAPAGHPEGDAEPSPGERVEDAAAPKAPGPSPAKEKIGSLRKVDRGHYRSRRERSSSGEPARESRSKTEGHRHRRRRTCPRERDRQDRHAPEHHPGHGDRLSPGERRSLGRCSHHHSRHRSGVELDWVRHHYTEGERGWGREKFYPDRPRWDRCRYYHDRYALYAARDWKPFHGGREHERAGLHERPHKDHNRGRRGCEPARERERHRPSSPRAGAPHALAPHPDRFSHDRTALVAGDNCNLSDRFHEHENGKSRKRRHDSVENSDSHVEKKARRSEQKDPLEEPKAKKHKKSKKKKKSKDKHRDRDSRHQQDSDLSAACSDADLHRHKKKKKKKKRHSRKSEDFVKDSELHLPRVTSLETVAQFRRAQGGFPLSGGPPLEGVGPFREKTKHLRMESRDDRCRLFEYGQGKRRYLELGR
Procedure, shortened: (§1)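 Using Biotin-Ahx-Ub-VS at 0.5 µM final for 1 h, DUBs were labelled in HEK293T lysate (495 µg per sample) that had first been treated in triplicate with fragment at 200 µM or vehicle for 3 h. NeutrAvidin enrichment, LysC and trypsin digestion and diaPASEF LC-MS/MS followed. Spectronaut label-free quantities were global-median-normalised. Values are average log2 fragment/vehicle ratios by unpaired t-test, using proteins with ≥2 unique peptides.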

[2] = molecular target: USP46 (UniProt P62068)
Chain of USP46 (P62068 whole entry): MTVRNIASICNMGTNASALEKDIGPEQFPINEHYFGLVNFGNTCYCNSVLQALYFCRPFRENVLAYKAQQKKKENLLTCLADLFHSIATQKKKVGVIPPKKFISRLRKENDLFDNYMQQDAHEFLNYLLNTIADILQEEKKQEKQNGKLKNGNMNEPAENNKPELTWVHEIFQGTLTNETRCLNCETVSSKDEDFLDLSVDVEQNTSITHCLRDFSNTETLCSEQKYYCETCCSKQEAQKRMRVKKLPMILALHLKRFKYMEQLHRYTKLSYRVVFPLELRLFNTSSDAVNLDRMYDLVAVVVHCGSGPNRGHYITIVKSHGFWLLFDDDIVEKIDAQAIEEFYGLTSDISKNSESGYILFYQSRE
Procedure, shortened: as §1

[3] = molecular target: T2, USP47 (UniProt Q96K76)
T2 sequence (whole entry): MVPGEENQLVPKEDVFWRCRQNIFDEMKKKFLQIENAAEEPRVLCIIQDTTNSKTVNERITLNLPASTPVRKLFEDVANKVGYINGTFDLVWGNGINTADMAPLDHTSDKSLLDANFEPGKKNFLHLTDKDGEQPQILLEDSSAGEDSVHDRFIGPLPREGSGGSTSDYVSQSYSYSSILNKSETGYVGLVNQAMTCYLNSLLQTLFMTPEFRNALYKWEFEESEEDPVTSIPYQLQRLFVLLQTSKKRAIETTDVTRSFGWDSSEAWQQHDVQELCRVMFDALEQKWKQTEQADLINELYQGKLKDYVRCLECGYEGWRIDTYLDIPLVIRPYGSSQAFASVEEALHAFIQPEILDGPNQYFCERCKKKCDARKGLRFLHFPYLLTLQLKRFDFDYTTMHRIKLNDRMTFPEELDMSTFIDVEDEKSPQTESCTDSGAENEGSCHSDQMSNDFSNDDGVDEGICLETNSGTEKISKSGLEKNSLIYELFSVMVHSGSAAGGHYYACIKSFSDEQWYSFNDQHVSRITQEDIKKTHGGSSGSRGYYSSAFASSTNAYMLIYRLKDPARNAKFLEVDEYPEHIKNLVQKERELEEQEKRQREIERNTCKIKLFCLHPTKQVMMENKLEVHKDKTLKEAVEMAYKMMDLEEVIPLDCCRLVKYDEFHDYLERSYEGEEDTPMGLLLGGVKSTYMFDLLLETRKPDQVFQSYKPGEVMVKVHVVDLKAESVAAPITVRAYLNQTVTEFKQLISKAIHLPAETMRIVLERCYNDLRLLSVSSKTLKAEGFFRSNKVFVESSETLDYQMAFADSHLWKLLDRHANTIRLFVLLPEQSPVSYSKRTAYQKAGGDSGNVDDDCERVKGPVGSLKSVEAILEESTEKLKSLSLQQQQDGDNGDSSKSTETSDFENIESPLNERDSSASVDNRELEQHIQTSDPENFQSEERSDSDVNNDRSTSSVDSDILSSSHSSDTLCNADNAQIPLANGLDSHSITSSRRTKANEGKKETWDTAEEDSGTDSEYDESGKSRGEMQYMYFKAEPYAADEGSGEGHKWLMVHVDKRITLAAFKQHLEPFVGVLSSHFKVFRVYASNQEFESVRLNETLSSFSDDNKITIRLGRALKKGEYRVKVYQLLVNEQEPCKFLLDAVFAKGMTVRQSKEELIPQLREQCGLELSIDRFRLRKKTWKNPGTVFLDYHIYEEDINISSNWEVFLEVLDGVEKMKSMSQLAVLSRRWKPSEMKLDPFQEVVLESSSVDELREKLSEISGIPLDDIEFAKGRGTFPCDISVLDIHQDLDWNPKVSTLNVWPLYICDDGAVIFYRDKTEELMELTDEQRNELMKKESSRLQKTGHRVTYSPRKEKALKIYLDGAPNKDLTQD
Procedure, shortened: as §1

[4] = molecular target: T3, USP48 (UniProt Q86UV5)
T3 sequence (whole entry): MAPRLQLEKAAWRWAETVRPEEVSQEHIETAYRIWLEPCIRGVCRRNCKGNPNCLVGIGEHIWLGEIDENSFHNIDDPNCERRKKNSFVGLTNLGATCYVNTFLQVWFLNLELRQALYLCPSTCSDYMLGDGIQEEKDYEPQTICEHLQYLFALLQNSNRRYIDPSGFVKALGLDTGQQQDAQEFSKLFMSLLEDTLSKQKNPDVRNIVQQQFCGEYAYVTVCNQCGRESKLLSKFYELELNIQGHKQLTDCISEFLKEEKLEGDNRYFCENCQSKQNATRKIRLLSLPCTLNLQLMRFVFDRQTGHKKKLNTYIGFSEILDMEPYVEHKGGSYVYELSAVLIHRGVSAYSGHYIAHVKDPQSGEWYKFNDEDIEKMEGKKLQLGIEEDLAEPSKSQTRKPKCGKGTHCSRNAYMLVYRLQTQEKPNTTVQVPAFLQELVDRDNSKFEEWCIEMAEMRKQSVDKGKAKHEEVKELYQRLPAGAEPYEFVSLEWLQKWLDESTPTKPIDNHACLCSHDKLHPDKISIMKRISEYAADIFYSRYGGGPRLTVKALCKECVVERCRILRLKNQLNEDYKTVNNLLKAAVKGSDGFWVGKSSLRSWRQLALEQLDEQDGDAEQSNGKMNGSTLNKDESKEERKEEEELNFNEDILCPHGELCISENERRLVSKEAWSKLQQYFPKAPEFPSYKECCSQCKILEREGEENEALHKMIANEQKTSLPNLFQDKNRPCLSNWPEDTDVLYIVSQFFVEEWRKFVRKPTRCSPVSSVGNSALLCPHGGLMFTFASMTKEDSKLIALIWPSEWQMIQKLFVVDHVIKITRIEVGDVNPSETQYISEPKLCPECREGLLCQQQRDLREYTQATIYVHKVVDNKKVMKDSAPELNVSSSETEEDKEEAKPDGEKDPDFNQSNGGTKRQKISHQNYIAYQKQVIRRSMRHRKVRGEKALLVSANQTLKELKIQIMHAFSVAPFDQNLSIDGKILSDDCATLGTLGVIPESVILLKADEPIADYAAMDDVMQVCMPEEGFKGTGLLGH
Procedure, shortened: as §1

[5] = molecular target: T4, USP5 (UniProt P45974)
T4 sequence (whole entry): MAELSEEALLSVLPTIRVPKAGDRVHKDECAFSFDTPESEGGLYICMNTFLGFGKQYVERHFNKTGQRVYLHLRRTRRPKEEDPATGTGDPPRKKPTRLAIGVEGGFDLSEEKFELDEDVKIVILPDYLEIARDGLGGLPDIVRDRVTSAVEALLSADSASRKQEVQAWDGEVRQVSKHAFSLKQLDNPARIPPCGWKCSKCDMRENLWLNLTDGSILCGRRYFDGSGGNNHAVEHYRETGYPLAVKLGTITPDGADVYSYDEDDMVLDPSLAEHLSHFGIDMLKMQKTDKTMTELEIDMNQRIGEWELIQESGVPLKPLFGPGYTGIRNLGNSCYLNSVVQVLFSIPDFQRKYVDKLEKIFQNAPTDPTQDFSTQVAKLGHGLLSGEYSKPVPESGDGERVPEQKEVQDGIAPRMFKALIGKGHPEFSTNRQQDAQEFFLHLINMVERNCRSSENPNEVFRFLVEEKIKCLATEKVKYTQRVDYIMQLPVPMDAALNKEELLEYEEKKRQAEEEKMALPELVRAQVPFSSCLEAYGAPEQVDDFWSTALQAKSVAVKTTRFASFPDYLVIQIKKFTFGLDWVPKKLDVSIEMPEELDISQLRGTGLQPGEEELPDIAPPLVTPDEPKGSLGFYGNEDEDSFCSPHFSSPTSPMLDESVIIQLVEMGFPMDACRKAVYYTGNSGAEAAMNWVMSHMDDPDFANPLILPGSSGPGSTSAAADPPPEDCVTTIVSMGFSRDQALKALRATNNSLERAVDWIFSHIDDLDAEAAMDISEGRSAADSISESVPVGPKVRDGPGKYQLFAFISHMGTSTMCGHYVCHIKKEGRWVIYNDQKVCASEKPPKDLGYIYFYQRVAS
Procedure, shortened: as §1

[6] = molecular target: USP54 (UniProt Q70EL1)
Chain of USP54 (Q70EL1 whole entry): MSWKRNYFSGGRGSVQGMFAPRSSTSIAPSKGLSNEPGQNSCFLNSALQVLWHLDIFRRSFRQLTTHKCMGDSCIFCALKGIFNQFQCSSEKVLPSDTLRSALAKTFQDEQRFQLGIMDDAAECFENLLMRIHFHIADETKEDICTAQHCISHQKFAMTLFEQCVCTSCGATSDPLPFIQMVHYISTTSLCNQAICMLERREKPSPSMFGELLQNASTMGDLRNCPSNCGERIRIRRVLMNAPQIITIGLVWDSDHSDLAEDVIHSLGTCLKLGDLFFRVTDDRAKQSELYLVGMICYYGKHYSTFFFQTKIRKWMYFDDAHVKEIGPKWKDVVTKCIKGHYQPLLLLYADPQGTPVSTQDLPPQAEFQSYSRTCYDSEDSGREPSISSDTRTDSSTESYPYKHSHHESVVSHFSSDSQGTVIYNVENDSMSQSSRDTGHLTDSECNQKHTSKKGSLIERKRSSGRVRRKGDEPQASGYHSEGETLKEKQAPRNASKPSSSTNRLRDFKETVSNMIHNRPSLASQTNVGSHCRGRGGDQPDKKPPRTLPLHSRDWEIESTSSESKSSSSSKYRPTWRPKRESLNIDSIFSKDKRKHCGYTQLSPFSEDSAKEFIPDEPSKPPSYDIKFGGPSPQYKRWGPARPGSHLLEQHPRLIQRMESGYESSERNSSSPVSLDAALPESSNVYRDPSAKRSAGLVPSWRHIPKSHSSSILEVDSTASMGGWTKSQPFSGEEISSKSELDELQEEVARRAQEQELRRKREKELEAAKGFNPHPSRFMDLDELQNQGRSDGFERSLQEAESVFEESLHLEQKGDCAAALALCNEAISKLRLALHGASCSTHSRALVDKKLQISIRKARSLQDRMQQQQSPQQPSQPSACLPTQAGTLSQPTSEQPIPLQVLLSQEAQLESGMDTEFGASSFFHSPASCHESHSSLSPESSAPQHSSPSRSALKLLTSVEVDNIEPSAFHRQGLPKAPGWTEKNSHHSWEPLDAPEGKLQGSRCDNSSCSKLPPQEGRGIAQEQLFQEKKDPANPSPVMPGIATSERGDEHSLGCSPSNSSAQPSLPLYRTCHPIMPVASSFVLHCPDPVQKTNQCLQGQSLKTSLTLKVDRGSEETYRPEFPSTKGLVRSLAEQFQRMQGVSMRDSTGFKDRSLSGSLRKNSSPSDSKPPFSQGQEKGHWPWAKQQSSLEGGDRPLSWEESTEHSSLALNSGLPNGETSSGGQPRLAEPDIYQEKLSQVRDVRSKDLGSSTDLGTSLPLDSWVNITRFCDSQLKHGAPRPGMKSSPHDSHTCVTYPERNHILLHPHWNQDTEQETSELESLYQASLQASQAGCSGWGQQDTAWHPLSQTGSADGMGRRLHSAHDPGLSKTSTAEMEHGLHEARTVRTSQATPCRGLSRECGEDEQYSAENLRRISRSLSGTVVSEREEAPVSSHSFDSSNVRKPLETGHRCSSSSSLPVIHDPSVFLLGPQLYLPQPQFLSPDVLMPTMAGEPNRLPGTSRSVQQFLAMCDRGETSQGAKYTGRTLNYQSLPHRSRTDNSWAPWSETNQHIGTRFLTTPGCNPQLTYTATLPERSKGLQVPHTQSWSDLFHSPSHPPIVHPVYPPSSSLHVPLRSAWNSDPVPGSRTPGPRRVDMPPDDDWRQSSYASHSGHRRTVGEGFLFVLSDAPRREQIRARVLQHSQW
Procedure, shortened: as §1

[7] = molecular target: USP7 (UniProt Q93009)
Procedure, shortened: as §1

[8] = molecular target: T5, USP8 (UniProt P40818)
T5 sequence (whole entry): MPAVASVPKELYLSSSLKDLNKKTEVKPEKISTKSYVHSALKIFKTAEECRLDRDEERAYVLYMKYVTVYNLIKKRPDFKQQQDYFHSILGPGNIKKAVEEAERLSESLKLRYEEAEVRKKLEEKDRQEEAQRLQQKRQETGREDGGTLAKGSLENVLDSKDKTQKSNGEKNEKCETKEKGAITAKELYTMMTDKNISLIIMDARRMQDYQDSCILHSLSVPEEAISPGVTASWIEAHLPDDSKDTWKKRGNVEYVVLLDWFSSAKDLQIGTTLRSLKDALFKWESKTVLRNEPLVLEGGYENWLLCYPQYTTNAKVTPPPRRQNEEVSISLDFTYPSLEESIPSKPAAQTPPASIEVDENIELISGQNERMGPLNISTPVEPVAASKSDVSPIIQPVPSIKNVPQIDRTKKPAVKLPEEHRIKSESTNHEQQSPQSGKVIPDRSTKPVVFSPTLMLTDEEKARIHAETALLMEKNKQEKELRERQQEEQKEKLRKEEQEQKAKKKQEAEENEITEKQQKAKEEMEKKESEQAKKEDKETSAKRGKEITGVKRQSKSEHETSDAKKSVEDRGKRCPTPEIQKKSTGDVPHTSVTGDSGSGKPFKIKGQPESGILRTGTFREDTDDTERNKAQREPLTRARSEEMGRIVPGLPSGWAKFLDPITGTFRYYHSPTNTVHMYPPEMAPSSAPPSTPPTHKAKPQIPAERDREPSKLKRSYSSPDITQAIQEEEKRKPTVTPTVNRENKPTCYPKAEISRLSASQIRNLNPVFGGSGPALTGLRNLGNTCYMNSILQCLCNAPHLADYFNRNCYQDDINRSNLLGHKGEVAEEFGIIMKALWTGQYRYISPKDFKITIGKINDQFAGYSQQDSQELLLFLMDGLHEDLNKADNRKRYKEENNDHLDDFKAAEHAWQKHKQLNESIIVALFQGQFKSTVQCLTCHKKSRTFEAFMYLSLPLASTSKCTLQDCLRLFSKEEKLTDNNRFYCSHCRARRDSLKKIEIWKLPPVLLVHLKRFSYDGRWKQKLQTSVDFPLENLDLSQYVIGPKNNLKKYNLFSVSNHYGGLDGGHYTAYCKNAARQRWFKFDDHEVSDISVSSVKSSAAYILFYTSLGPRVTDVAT
Procedure, shortened: as §1

[9] = molecular target: USP9X (UniProt Q93008)
Chain of USP9X (Q93008 whole entry): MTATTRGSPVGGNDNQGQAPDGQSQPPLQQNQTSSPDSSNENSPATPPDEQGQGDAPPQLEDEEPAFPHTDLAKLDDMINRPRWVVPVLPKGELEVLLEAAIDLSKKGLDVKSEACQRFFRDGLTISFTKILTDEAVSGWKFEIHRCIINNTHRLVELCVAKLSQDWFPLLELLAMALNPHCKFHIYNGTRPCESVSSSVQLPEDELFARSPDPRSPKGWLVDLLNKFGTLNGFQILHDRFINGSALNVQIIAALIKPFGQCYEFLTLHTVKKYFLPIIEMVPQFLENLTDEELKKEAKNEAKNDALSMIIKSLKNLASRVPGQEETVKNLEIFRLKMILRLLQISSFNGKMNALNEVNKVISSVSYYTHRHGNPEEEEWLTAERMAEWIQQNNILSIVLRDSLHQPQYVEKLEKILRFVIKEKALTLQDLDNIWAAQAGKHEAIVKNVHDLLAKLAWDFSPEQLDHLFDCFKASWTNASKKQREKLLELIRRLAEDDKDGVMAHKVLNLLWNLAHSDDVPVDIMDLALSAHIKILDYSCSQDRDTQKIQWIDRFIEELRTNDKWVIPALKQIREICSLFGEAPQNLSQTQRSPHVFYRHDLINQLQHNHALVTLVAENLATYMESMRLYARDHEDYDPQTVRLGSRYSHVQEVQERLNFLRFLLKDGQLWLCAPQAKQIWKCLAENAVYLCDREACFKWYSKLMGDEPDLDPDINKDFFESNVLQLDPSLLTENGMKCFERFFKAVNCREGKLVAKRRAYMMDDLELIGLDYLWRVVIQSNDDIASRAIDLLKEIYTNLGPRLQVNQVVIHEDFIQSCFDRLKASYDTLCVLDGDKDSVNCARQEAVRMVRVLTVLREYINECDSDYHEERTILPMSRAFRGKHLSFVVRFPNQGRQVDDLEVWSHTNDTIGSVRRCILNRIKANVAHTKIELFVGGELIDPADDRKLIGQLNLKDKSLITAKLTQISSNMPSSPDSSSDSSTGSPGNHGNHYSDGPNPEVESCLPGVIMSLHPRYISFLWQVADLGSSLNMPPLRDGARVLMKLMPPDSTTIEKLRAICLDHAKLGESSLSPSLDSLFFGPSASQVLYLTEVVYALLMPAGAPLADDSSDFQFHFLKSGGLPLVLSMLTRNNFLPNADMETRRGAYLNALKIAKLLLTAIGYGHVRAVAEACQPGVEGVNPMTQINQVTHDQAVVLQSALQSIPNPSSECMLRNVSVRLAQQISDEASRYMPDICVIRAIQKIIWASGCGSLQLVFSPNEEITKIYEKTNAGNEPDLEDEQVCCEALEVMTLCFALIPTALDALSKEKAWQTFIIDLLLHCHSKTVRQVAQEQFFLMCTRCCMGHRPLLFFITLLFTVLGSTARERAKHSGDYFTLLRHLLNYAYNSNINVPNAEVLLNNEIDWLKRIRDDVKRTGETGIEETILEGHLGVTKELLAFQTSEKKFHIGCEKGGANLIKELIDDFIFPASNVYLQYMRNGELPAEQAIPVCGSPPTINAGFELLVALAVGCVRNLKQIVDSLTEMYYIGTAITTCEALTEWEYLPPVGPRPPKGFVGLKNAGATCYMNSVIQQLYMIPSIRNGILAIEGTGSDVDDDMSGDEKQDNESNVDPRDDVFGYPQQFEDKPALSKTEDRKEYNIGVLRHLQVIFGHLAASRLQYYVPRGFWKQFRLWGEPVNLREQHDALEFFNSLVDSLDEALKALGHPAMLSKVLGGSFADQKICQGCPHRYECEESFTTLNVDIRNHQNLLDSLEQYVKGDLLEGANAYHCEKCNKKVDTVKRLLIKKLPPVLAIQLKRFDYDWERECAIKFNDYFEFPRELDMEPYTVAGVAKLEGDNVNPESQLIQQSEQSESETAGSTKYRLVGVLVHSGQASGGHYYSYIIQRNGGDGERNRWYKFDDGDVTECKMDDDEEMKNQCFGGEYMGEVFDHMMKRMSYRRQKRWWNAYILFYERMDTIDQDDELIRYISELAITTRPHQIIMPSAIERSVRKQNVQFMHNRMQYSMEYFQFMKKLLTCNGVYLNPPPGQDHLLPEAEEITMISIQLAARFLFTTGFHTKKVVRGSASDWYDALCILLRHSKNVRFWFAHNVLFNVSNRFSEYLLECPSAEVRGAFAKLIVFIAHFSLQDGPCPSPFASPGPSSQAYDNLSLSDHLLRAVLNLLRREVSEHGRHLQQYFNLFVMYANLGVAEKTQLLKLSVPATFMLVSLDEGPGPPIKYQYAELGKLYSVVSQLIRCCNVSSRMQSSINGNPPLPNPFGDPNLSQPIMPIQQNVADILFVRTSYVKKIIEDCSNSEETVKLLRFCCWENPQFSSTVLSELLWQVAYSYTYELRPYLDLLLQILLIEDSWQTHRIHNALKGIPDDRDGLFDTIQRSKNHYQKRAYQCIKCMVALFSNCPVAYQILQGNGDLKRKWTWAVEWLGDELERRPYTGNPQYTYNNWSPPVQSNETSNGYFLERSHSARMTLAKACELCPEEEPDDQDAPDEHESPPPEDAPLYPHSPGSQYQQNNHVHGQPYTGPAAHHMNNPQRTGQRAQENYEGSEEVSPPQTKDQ
Procedure, shortened: as §1

[10] = molecular target: UniProt O00487
Chain of UniProt O00487 (O00487 whole entry): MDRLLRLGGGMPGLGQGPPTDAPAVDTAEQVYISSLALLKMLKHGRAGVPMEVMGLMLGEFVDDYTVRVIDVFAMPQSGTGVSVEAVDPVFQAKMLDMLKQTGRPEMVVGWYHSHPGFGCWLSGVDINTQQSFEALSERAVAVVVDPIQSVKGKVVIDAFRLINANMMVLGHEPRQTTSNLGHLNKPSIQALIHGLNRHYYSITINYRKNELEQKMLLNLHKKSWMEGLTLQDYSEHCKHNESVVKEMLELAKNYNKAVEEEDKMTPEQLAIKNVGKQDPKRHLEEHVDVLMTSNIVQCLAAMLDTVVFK
Procedure, shortened: as §1

Measured: log2 ratio of Biotin-Ahx-Ub-VS probe labelling

CCC1c2ccsc2CCN1C(=O)CCl (stereo not given)
active: [7] -1.23
inactive: [1] 0.624 | [2] -0.333 | [3] -0.618 | [4] -0.725 | [5] -0.159 | [6] -0.451 | [8] -0.157 | [9] -0.309 | [10] -0.0357
